From PubChem BioAssay AID1347426 (Functional Genomics Laboratory (NCATS/FGL), 2020)
In all, about 31,000 sequences went through this assay and about 1,400 (4.5%) were called active.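 Rule for the calls: active = median seed-adjusted z-score above 1 or below -1; inactive = the rest.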 The entries come from a sample that favours actives as a whole.

experiment: Novel Modifiers of Survival Motor Neuron (SMN) Protein: Gene Identification via Genome-wide siRNA Screen; settings: HEK293T SMN2-luciferase reporter, siRNA knockdown, 72 h; actives lie on both sides;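 note: luminescence tracks full-length SMN protein made from the SMN2 reporter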
Outline: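 siRNA screen, 10418 genes ×3 siRNAs; 1 pmol/well, lipid reverse transfection into HEK293T SMN2-luc reporter line. 72 h, 37 °C, 5% CO2; ONE-Glo readout. Data: neg-ctrl normalized, log10, MAD; hit = MAD >1.0 or < -1.0.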

Row | Sequence | median seed-adjusted z-score
1 | GAUCCACCUUAUACUCAUATT against EPS8 | 0 (inactive)
2 | CUGGAACAGUGUACCCAAATT against CD2AP | 0.113 (inactive)
3 | GCAUCAUUGAAGGACUAGATT against HEY1 | -0.023 (inactive)
4 | CACGCAGAGUUACCGAAAATT against SPEN | -1.69 (active)
5 | GACCCGUACUUCAUGAAGATT against SF3A2 | -1.7 (active)
6 | CAAAAGACCUGUAAUAAGATT against MAGT1 | -0.0855 (inactive)
7 | AGACCUACACGGUACGCGUTT against THAP11 | -1.36 (active)
8 | CCCAGGAACUGCUAACGAATT against SETMAR | 0.191 (inactive)
9 | CCAAACGAUUUAUACCUAATT against IPMK | -0.00138 (inactive)
10 | CGCUGACCCUGGAGAUGUATT against CALY | 0.216 (inactive)
11 | UCACAGACGAGGCAUUUAATT against FTCD | -0.27 (inactive)
12 | GCCUUCAAUUUUCAUACAATT against ZNF19 | 0 (inactive)
13 | GCCGUAUAAGUGUCAAGCATT against ZNF57 | 0 (inactive)
14 | GAGCGAAGAUGUCCGAAAATT against MIPEP | -0.169 (inactive)
15 | GGAUGCAGAACGACGUGAATT against SLC25A10 | -0.571 (inactive)
16 | AGGCAUAUCUUGAAGAACATT against CIP29 | -1.18 (active)
17 | GCCUAUUAUGGAGAAAAGATT against HES1 | -0.262 (inactive)
18 | CAGUGACCCGGAUCCUCUATT against RHCG | 0.375 (inactive)
19 | ACUUUGCAAUCGCUCAAAATT against NPTX1 | -0.117 (inactive)
20 | GGACUAAAACUUUAAACUATT against POU4F2 | 1.46 (active)
21 | GGGAAUAGCUUAUCUUGUUTT against RFC4 | -0.386 (inactive)
22 | CCAUAACCUUAUUGACGCATT against LRFN4 | -0.076 (inactive)
23 | AGUUUAAUCGGAAAGCCUUTT against NANS | -1.54 (active)
24 | GCCCAACAAGUGCAUGUUUTT against GLIS1 | 0.838 (inactive)
25 | CAAAGACAAGGUCCCAUUUTT against IFI35 | 0.105 (inactive)
26 | AGGGCUAUCUGGUAUCUGUTT against SNRPF | -2.66 (active)
27 | GGUUGUUGCUGAUAGAGAATT against DPH5 | 0 (inactive)
28 | GGUUGGUGAUGUCAAGUAUTT against CDKL2 | -0.293 (inactive)
29 | GCCUGGAAUUCUACCGCUATT against SLC29A1 | 0.117 (inactive)
30 | AGAUUAAGGAUAUGGAUGATT against CHRNA9 | -0.454 (inactive)
